Consider 15 molecules from PubChem BioAssay (NCI).

Holding throughout (assay): NCI-60 one-dose screen, 48 h (100 = growth as untreated, 0 = no growth, -100 = all killed)
Details in all cases: 10 µM unless noted

The test system of experiment [1] is T-47D breast.
Experiment [2] has as its system BT-549 breast.
In experiment [3] the test system is MDA-MB-435 melanoma.
The test system of experiment [4] is SW-620 colon.
For experiment [5], the system named is MCF7 breast.
Experiment [6] relates to HCT-116 colon.
Experiment [7] relates to HCC-2998 colon.
In experiment [8] the test system is KM12 colon.

About 83,000 compounds went through this panel and 20% of them were active in at least one assay; those are over-represented in the sample as a whole.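 Single-dose data. Exposure time 48 hours. Values below 10 considered active.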 Unmarked numbers belong to inactive results. The source made the active and inactive calls.

As for `Brc1ccc(Nc2nc(Nc3cnc4ccccc4c3)c3[nH]cnc3n2)cc1`, the growth was 52.8% in experiment [1]; 48.6% in experiment [2]; 96.3% in experiment [3]; 91.9% in experiment [4]; 58% in experiment [5]; 55% in experiment [6]. The growth is 103% in experiment [7] and 88.8% in experiment [8].
For the molecule `CN(C)c1ccc(/C=C2\C=C(c3nc4ccccc4s3)OC2=O)cc1`, the growth is 78% in experiment [1]; 110% in experiment [2]; 100% in experiment [3]; 94.7% in experiment [4]; 70.8% in experiment [5]; 100% in experiment [6]. Also, the growth in experiment [7] was 97.8%; in experiment [8] it was 93.7%.
Turning to `CCOC(=O)c1cn2ncnc(Oc3ccc(NC(=O)NC4CC4)c(Cl)c3)c2c1C`, the growth in experiment [1] was 71.9%; in experiment [2], 96.1%; in experiment [3] it was 96.4%; in experiment [4], 97.1%; in experiment [5], 90.5%; in experiment [6], 95.1%. The growth is 101% in experiment [7] and 102% in experiment [8].
As for `COc1ccc(N/N=C/c2cn(-c3ccc(C(=O)O)cc3)nc2-c2cc3ccccc3oc2=O)cc1`, the growth in experiment [1] is 49.6%; in experiment [2], 77.8%; in experiment [3] it was 52.4%; in experiment [4] it was 52.9%; in experiment [5], 49%; in experiment [6], 49.7%. Moreover, the growth in experiment [7] was 41.8%; in experiment [8], 48.2%.
Consider `Cn1cc(-c2nonc2-c2c[nH]c3ccccc23)c2cc(Br)ccc21`, for which the growth in experiment [1] is 14.5%; in experiment [2], 47.1%; in experiment [3], 2.49% (active); in experiment [4], 23.9%; in experiment [5], 19.6%; in experiment [6] it was 25.6%. In addition, the growth in experiment [7] was 43.4%; in experiment [8], 17.7%.
For the molecule `CSc1ccc2c3c(n(C[C@H](O)CO)c(=O)c2c1)-c1ccccc1C3=O`, the growth is 27.3% in experiment [1]; 46.9% in experiment [2]; 72% in experiment [3]; 27.6% in experiment [4]; 11.5% in experiment [5]; -20.6% (active) in experiment [6]. Further, the figures for the growth in experiment [7] and in experiment [8] were 88.8% and 25.3%, respectively.
On to `COc1cc(N2C(=O)[C@H](Cl)C2c2ccc(SC)cc2)cc(OC)c1OC` (stereo not given in full), for which the growth was 49.1% in experiment [1]; -9.33% (active) in experiment [2]; -26.3% (active) in experiment [3]; 24.3% in experiment [4]; 12.4% in experiment [5]; -17.2% (active) in experiment [6]. For the same molecule, the growth was 7.52% (active) in experiment [7] and 14.4% in experiment [8].
On to `O=S(Nc1ccccc1)c1ccc(Cl)cc1` (stereo not given), for which the growth in experiment [1] was 90.7%; in experiment [2], 110%; in experiment [3], 90.4%; in experiment [4], 86.8%; in experiment [5] it was 101%; in experiment [6], 92.1%. Also, the values for the growth in experiment [7] and in experiment [8] were 95.4% and 109%, respectively.
Regarding `COc1ccc(/C=N/Nc2c3ccccc3nc3ccccc23)cc1`, the growth in experiment [1] is 87.5%; in experiment [2] it was 92.2%; in experiment [3], 97%; in experiment [4], 97.7%; in experiment [5] it was 81.9%; in experiment [6], 97.4%. The growth in experiment [7] is 105%; in experiment [8], 91.4%.
For the molecule `COc1ccc(N=C2NN=C(c3c[nH]c4ccccc34)CS2)cc1OC`, the growth in experiment [1] is 57.5%; in experiment [2], -0.386% (active); in experiment [3], -8.16% (active); in experiment [4], 50.4%; in experiment [5], 42.1%; in experiment [6], 39.1%. Also, the growth in experiment [7] was 71.7%; in experiment [8], 23.7%.
With `O=C(NCCNC(c1ccccc1)C(NCCNC(=O)c1ccccc1)c1ccccc1)c1ccccc1` (stereo not given), the growth in experiment [1] was 97.8%; in experiment [2], 96.4%; in experiment [3], 114%; in experiment [4], 57.8%; in experiment [5] it was 70.7%; in experiment [6], 53.8%. Also, the growth was 105% in experiment [7] and 100% in experiment [8].
As for `CN(C)CCC(=O)C1CC1`, the growth in experiment [1] was 97.6%; in experiment [2] it was 99.7%; in experiment [3], 105%; in experiment [4], 102%; in experiment [5], 108%; in experiment [6], 96.1%. Moreover, the values for the growth in experiment [7] and in experiment [8] were 103% and 109%, respectively.
Consider `COc1cc2c(c(OC)c1OC)C(=O)CC(c1cccc(C(=O)Nc3ccccc3Br)c1)O2` (stereo not given), for which the growth is 55.4% in experiment [1]; 78.8% in experiment [2]; 83.9% in experiment [3]; 99.3% in experiment [4]; 68.9% in experiment [5]; 81.5% in experiment [6]. Moreover, the growth was 95% in experiment [7] and 93.5% in experiment [8].
Regarding `Cc1nc(N/N=C/c2cn(-c3ccccc3)nc2-c2cc3ccccc3oc2=O)sc1N=Nc1ccccc1`, the growth in experiment [1] is 83.2%; in experiment [2], 78.3%; in experiment [3] it was 3.67% (active); in experiment [4], 78.8%; in experiment [5], 68.3%; in experiment [6], 87.4%. Further, the figures for the growth in experiment [7] and in experiment [8] were 104% and 63.7%, respectively.
Consider `CCCc1cc(=O)oc2c(C(=O)CC(C)C)c(O)c(CC=C(C)C)c(O)c12`, for which the growth in experiment [1] was 13.5%; in experiment [2], 1.17% (active); in experiment [3] it was 24.3%; in experiment [4], 27.4%; in experiment [5], 7.3% (active); in experiment [6], 14.3%. In addition, the growth is 11% in experiment [7] and 18.9% in experiment [8].
